# Results taken from the supplement of paper PMC8183993.
# Values joined by “and” are separate entries in the source; they are usually repeats but may differ in a detail not shown here. Equal values may be shown once. Where a name gives a salt, the structure may show the parent alone. ± gives the standard deviation of the averaged measurements. In all, about 3,200 compounds were measured (“nuclei count (viability) relative to DMSO”: median about 99, lowest 2% from about 16 on). Shown is part of a subset that was picked to be rich in the lowest values.
# Test system: U2OS
# Assay: nuclei count (viability) relative to DMSO (% of DMSO); higher = more viable cells
# Conditions: 10 µM; 24 h
# Experimental: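 Primary image-based screen in U2OS cells: compounds at 10 uM for 24 h, then a 1 h o-propargyl-puromycin (OPP) pulse, click labelling, and high-throughput microscopy. Mean cytoplasmic OPP intensity and nuclei count were normalised to DMSO wells within each plate (DMSO = 100) and averaged over triplicate plates.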
row,SMILES,nuclei count
1,CCCNC(=O)N1N=C(c2ccc(N)cc2)c2cc3c(cc2C1C)OCO3 (stereo unspecified),93
2,C[C@H]1O[C@@H](O[C@H]2[C@@H](O)C[C@H](O[C@H]3[C@@H](O)C[C@H](O[C@H]4CC[C@@]5(C)[C@H](CC[C@@H]6[C@@H]5C[C@@H](O)[C@]5(C)[C@@H](C7=CC(=O)OC7)CC[C@]65O)C4)O[C@@H]3C)O[C@@H]2C)C[C@H](O)[C@@H]1O [Digoxin],14.3
3,CCN1CCN(c2cc(-c3ccc(F)cc3)c3c(n2)CCCCCC3)CC1 [Blonanserin (Lonasen)],98.7
4,C[S+]([O-])c1ccc(-c2nc(-c3ccc(F)cc3)c(-c3ccncc3)[nH]2)cc1 (stereo unspecified),96.8 and 103
5,CCCCC(CC)CNC(=N)NC(=N)NCCCCCCNC(=N)NC(=N)NCC(CC)CCCC (stereo unspecified) [Alexidine dihydrochloride],6.87
6,N=C(NCCCCCCNC(=N)NC(=N)Nc1ccc(Cl)cc1)NC(=N)Nc1ccc(Cl)cc1 [Chlorhexidine],75.6
7,Nc1nc(OCc2cc(Br)cs2)c2[nH]cnc2n1 [Lomeguatrib],102
8,COc1cccc2c1C(=O)c1c(O)c3c(c(O)c1C2=O)C[C@@](O)(C(=O)CO)C[C@@H]3O[C@H]1C[C@H](N)[C@H](O)[C@H](C)O1 [Doxorubicin (Adriamycin)],12.7
9,COc1cccc2c1C(=O)c1c(O)c3c(c(O)c1C2=O)C[C@@](O)(C(=O)CO)C[C@@H]3O[C@H]1C[C@H](N)[C@H](O)[C@H](C)O1 [Doxorubicin hydrochloride],13 ± 0.18
10,COc1cccc2c1C(=O)c1c(O)c3c(c(O)c1C2=O)C[C@@](O)(C(C)=O)C[C@@H]3O[C@H]1C[C@H](N)[C@H](O)[C@H](C)O1 [Daunorubicin HCl (Daunomycin HCl)],10.2
11,CC(=O)[C@]1(O)Cc2c(O)c3c(c(O)c2[C@@H](O[C@H]2C[C@H](N)[C@H](O)[C@H](C)O2)C1)C(=O)c1ccccc1C3=O [Idarubicin HCl],11.6
12,COc1cccc2c1C(=O)c1c(O)c3c(c(O)c1C2=O)C[C@@](O)(C(=O)CO)C[C@@H]3O[C@H]1C[C@H](N)[C@H](O[C@@H]2CCCCO2)[C@H](C)O1 [Pirarubicin],33
13,COc1cccc2c1C(=O)c1c(O)c3c(c(O)c1C2=O)C[C@@](O)(C(C)=O)C[C@@H]3O[C@H]1C[C@H](N)[C@H](O)[C@H](C)O1 [Daunorubicin hydrochloride],12.3
14,COc1cccc2c1C(=O)c1c(O)c3c(c(O)c1C2=O)C[C@@](O)(C(=O)CO)C[C@@H]3O[C@H]1C[C@H](N)[C@@H](O)[C@H](C)O1 [Epirubicin HCl],13.2
15,CCCc1c(OCCCOc2ccc(OCC(=O)O)cc2)ccc(C(C)=O)c1O,108
16,COc1c(OCCCN2CCOCC2)ccc2c1N=C(NC(=O)c1cnc(N)nc1)N1CCN=C21,93.2
17,CCOC(=O)[C@H](CCc1ccccc1)N[C@H]1CS[C@H](c2cccs2)CN(CC(=O)O)C1=O [Temocapril HCl],108
18,O=C(/C=C/c1c(C(=O)O)[nH]c2cc(Cl)cc(Cl)c12)Nc1ccccc1 [Gavestinel],93.2
19,Cn1cnc(N)c2ncnc1-2 [3-Methyladenine (3-MA)],107
20,Cn1cnc(N)c2ncnc1-2 [3-Methyladenine],104
21,OCC1OC(n2cnc3c(NC4CCCC4)nc(Cl)nc32)C(O)C1O (stereo unspecified) [2-Chloro-N6-cyclopentyladenosine],93.5
22,"CC/C=C\C/C=C\C/C=C\C/C=C\C/C=C\C/C=C\CCC(=O)O [Docosa-4Z,7Z,10Z,13Z,16Z,19Z-hexaenoic acid]",96.9
23,CCCOC(=O)c1cc(O)c(O)c(O)c1 [N-Propyl gallate],82.9

row,SMILES,nuclei count
1,Cc1cc(/C(=C/Nc2ccc(Cl)cc2)C(=O)Nc2ccc(Cl)cc2)on1,102
2,Cc1sc(N)c(C(=O)c2cccc(C(F)(F)F)c2)c1C,107
3,N[C@H](C(=O)O)[C@H](OCc1ccccc1)C(=O)O (racemic),89.6
4,CC(C)NCCN(C(C)C)S(=O)(=O)c1ccc(Cl)cc1Cl,79.5
5,CCCCCS(=O)(=O)CCCCCCCCCCn1c(-c2ccc(O)cc2)c(C)c2cc(O)ccc21,105
6,CN(CCOc1ccc(C[C@H](Nc2ccccc2C(=O)c2ccccc2)C(=O)O)cc1)c1ccccn1,104
7,CC1(C)S[C@@H]2[C@H](NC(=O)Cc3ccccc3)C(=O)N2[C@H]1C(=O)O [Benzathine benzylpenicillin],81.7
8,CC1(C)S[C@@H]2[C@H](NC(=O)Cc3ccccc3)C(=O)N2[C@H]1C(=O)O [Benzylpenicillin sodium],98.6
9,CC1(C)OC2=C(C(=O)c3ccccc3C2=O)[C@H](NCc2ccccc2)[C@@H]1O,14.7
10,Cc1cc(C(=O)NNCc2ccccc2)no1 [Isocarboxazid],109
11,C[C@H]1COC2(CCN(c3nc(=O)c4cc(C(F)(F)F)cc([N+](=O)[O-])c4s3)CC2)O1 (racemic) [BTZ043 racemate],101
12,Cc1nnc(-c2ccc3occ(-c4ccc([S+](C)[O-])cc4)c3c2)o1 (stereo unspecified),112
13,COc1c(C)cnc(Cn2cnc3c(Cl)nc(N)nc32)c1C,49.7
14,Cc1cn(CCN2CCN(c3ccccc3-c3cc(C#N)cc(C(=O)NCCCN4CCCC4)c3)CC2)c2ccccc12,22.8
15,O=C(Nc1cc(C(F)(F)F)cc(C(F)(F)F)c1)c1cc(Cl)ccc1O,78.7
16,CC(C)C[C@H](NC(=O)N1CCCCCC1)C(=O)N[C@H](Cc1cn(C)c2ccccc12)C(=O)N[C@H](Cc1ccccn1)C(=O)O,100
17,O=C1c2ccccc2C(=O)c2c(NCCc3ccc(O)cc3)ccc(NCCc3ccc(O)cc3)c21,97.1
18,O=C1c2c(O)ccc(O)c2C(=O)c2c(NCCNCCO)ccc(NCCNCCO)c21 [Mitoxantrone dihydrochloride],15.5
19,C[N+](C)([O-])CCNc1ccc(NCC[N+](C)(C)[O-])c2c1C(=O)c1c(O)ccc(O)c1C2=O [Banoxantrone dihydrochloride],51.2
20,Nc1[nH]nc2nc3ccccc3nc12,98.5
21,COc1ccc(-c2ccc3ncc4c(c3c2)n(-c2ccc(N3CCNCC3)c(C(F)(F)F)c2)c(=O)n4C)cn1,16.4 ± 5.4
22,CCC(=O)N1CCN(c2ccc(-n3c(=O)ccc4cnc5ccc(-c6cnc7ccccc7c6)cc5c43)cc2C(F)(F)F)CC1 [Torin 1],80.4
23,Nc1ccc(-c2ccc3ncc4ccc(=O)n(-c5cccc(C(F)(F)F)c5)c4c3c2)cn1 [Torin 2],27.7 ± 1.8
